The source of these data is PubChem BioAssay (NCI).

Test systems include EKVX NSCLC; SN12C renal; UO-31 renal; TK-10 renal; ACHN renal; CAKI-1 renal; A498 renal; CCRF-CEM leukemia; MOLT-4 leukemia; SR leukemia.
Common to all, as to assay: NCI-60 one-dose screen, 48 h (100 = growth as untreated, 0 = no growth, -100 = all killed)
Conditions in all cases: 10 µM unless noted

Structures are written as SMILES. Compounds without any hit were thinned out: in the full panel of roughly 83,000, 20% have a hit.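 For each line, cells grew in 96-well plates with the test compound present at a single concentration for 48 hours.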 Values without a mark were called inactive. Calls of active or inactive are those of the source. The calls were made as follows: active = growth percent below 10; inactive = the rest.

As to `O=C(C(Br)Br)C(Br)C(Br)c1ccccc1` (stereo not given), the growth in the assay on EKVX NSCLC is 117%; in the assay with SN12C renal, 93.7%; in the assay on UO-31 renal, 17.8%; with TK-10 renal, 27.7%; in the assay with ACHN renal, 6.67% (active); in the assay with CAKI-1 renal, 72.7%. For the same compound, the growth is 101% in the assay with A498 renal, 14.8% in the assay on CCRF-CEM leukemia, 27.7% in the assay with MOLT-4 leukemia and 19.3% in the assay on SR leukemia.
As for `Fc1ccc(-c2nc(Nc3ccc(-c4nc5ccccc5[nH]4)cc3)nc(N3CCOCC3)n2)cc1`, the growth is -91.3% (active) in the assay on EKVX NSCLC; -79.5% (active) in the assay with SN12C renal; -87.6% (active) with UO-31 renal; -94.4% (active) with TK-10 renal; -90.6% (active) in the assay with ACHN renal; -93.6% (active) in the assay on CAKI-1 renal. Besides, the growth was -81.5% (active) in the assay with A498 renal, -91.5% (active) with CCRF-CEM leukemia, -91.6% (active) in the assay with MOLT-4 leukemia and -83.3% (active) with SR leukemia.
As to `C[n+]1ccc(Nc2ccc(NC(=O)c3ccc(Nc4cc[n+](C)c5ccc(N)cc45)cc3)cc2)cc1`, the growth with EKVX NSCLC was 93.9%; in the assay with SN12C renal, 88.4%; with UO-31 renal, 75.7%; in the assay with TK-10 renal, 108%; with ACHN renal, 100%; with CAKI-1 renal, 94.5%. Moreover, the growth is 93.9% in the assay with A498 renal, 98% in the assay on CCRF-CEM leukemia, 97.5% in the assay on MOLT-4 leukemia and 93.2% with SR leukemia.
On to `N#Cc1ccc(NC(=O)Nc2ccc(Oc3ccc(NC(=O)Nc4ccc(C#N)cc4)cc3)cc2)cc1`, for which the growth was 34.1% in the assay with EKVX NSCLC; 39% in the assay on SN12C renal; -25.7% (active) with UO-31 renal; 37.9% in the assay on TK-10 renal; 23.1% with ACHN renal; 33% with CAKI-1 renal. Further, the growth is 41.1% with A498 renal, -13.7% (active) in the assay with CCRF-CEM leukemia, -58% (active) in the assay on MOLT-4 leukemia and 3.43% (active) in the assay with SR leukemia.
Turning to `CC(CCC(=O)O)(NC(=O)c1ccc([N+](=O)[O-])cc1)C(=O)O` (stereo not given), the growth in the assay with EKVX NSCLC is 114%; in the assay with SN12C renal, 107%; with UO-31 renal, 86.2%; in the assay on TK-10 renal, 106%; with ACHN renal, 125%; in the assay on CAKI-1 renal, 108%. For the same compound, the growth in the assay on A498 renal was 108%; in the assay on CCRF-CEM leukemia, 103%; in the assay on MOLT-4 leukemia, 93.6%; in the assay with SR leukemia, 95.7%.
Consider `O=c1cc(-c2cccnc2)oc2c1ccc1ccccc12`, for which the growth was 86.3% in the assay with EKVX NSCLC; 80.3% in the assay with SN12C renal; 60.5% in the assay with UO-31 renal; 114% with TK-10 renal; 69.6% with ACHN renal; 72.9% in the assay on CAKI-1 renal. Also, the growth in the assay on A498 renal was 61.6%; in the assay with CCRF-CEM leukemia, 88.1%; in the assay on MOLT-4 leukemia, 103%; in the assay with SR leukemia it was 39.3%.
For the compound `CN(C)c1ccc2[nH]c3c(C(N)=O)cc(=O)c(=O)c=3oc2c1`, the growth is 100% in the assay with EKVX NSCLC; 54.5% with SN12C renal; 56.3% in the assay with UO-31 renal; 111% in the assay with TK-10 renal; 29.7% with ACHN renal; 83.2% in the assay on CAKI-1 renal. The growth in the assay on A498 renal was 87.7%; in the assay with CCRF-CEM leukemia it was 11.9%; in the assay with MOLT-4 leukemia, 9.08% (active); in the assay with SR leukemia, 31%.
`S=C(c1ccccc1)N1CCN(c2cccc(Cl)c2)CC1`: the growth with EKVX NSCLC was 99.5%; with SN12C renal, 100%; in the assay on UO-31 renal, 93.2%; in the assay with TK-10 renal, 110%; with ACHN renal it was 104%; with CAKI-1 renal, 88.7%. Also, the growth in the assay on A498 renal is 64.6%; in the assay on CCRF-CEM leukemia, 84.1%; in the assay with MOLT-4 leukemia, 85.2%; in the assay with SR leukemia, 82.4%.
With `CC(NC(=O)C(C)Oc1ccc(Cl)cc1Cl)C(=O)O` (stereo not given), the growth with EKVX NSCLC was 95.8%; in the assay with SN12C renal, 73.3%; in the assay on UO-31 renal it was 78.1%; with TK-10 renal it was 125%; in the assay with ACHN renal, 109%; with CAKI-1 renal, 101%. Also, the growth in the assay on A498 renal was 113%; in the assay on CCRF-CEM leukemia, -9.97% (active); in the assay on MOLT-4 leukemia, 139%; with SR leukemia, 137%.
Turning to `O=C(/C=C/c1cccnc1)/C=C/c1cccnc1`, the growth was 43.3% in the assay with EKVX NSCLC; 4.41% (active) with SN12C renal; -81.9% (active) in the assay on UO-31 renal; 17.3% in the assay with TK-10 renal; 13% in the assay on ACHN renal; -20.5% (active) in the assay on CAKI-1 renal. Also, the growth in the assay with A498 renal is 93.1%; in the assay on CCRF-CEM leukemia, -48.4% (active); in the assay on MOLT-4 leukemia it was -22.8% (active); in the assay with SR leukemia, -57.3% (active).
Take `O=C(CSc1nnc(Nc2ccccc2)s1)NCCc1ccc(F)cc1`: the growth with EKVX NSCLC was 91.7%; in the assay on SN12C renal, 103%; with UO-31 renal, 48.4%; in the assay on TK-10 renal it was 128%; in the assay with ACHN renal, 107%; with CAKI-1 renal it was 106%. Moreover, the growth in the assay on A498 renal was 93.1%; in the assay with CCRF-CEM leukemia it was 117%; with MOLT-4 leukemia it was 103%; with SR leukemia it was 164%.
Consider `Cc1ccccc1-c1cc(Cc2ccccc2O)c(=O)[nH]n1`, for which the growth is 67% with EKVX NSCLC; 97.4% in the assay on SN12C renal; 71.1% in the assay with UO-31 renal; 130% in the assay on TK-10 renal; 94.9% in the assay on ACHN renal; 88.8% in the assay on CAKI-1 renal. Also, the growth with A498 renal was 110%; in the assay with CCRF-CEM leukemia it was -49.5% (active); with MOLT-4 leukemia, 86.7%; in the assay with SR leukemia it was 92.5%.
With `COc1ccc(COC(C)=O)cc1`, the growth is 113% in the assay on EKVX NSCLC; 124% with SN12C renal; 97.2% with UO-31 renal; 126% with TK-10 renal; 99.1% in the assay with ACHN renal; 105% in the assay on CAKI-1 renal. In addition, the growth was 88.7% in the assay on A498 renal, 86.4% in the assay on CCRF-CEM leukemia, 107% in the assay with MOLT-4 leukemia and 112% with SR leukemia.
As to `Cn1c(=O)c2nc(SCc3ccccc3)n(C)c2n(C)c1=O`, the growth is 123% in the assay with EKVX NSCLC; 90.4% with SN12C renal; 98.3% in the assay with UO-31 renal; 111% with TK-10 renal; 99.1% in the assay on ACHN renal; 119% with CAKI-1 renal. The growth was 77.3% with A498 renal, 122% with CCRF-CEM leukemia, 106% in the assay on MOLT-4 leukemia and 83.3% in the assay with SR leukemia.
